# Bioassay records: PubChem BioAssay, National Center for Advancing Translational Sciences (NCATS)
# HCV inh: blocks hepatitis C virus | Huh7.5.1 HCVcc-Cre infection, luciferase reporter, 44 h | Potency, µM (highest dose often 41.8 µM), usual class: inhibitors | 3.4% of 340,000 active
#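 Infectious HCV cell culture screen: compound-treated cells (1,000/well, pre-plated 4 h) are infected with HCVcc-Cre at roughly 0.5 moi and grown 44 h. Infection is quantified by luciferase signal after 15 min substrate incubation at room temperature.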
# Cycloheximide cs: counter-screen hit for Shiga toxin inhibitors, cycloheximide; max response, %; cell reporter, cycloheximide protein synthesis inhibition counterscreen; AID 2314; 12% of 300,000 active; in the data active = max response mostly above about 13%, no sharp cut-off; inactive = mostly below about 14%; also: read at 38.3 µM for the half of the compounds with a filed dose
# HCMV inh: inhibitors of human cytomegalovirus; AID 1259415; 4.5% of 410,000 active; HFF cells, HCMV-luciferase reporter, 72 h; active compounds read low; activity change, negative = inhibition, % at 57.5 µM; in the data active = activity change below about -60%; inconclusive = no clear call, values can overlap the other calls; inactive = above about -39%
#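 After 16 h attachment at 37C, HFF cells received test compound and HCMV-luciferase (1 PFU/cell); reporter luminescence read 72 h later, data normalized against buffer-only and known inhibitor Salinomycin.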
# Pf growth 48h: inhibits P. falciparum growth in the first generation, 48 h | Potency, µM (series often up to 28.7 µM), hits mostly inhibitors | P. falciparum luciferase growth in erythrocytes, 48 h | 5.9% of 310,000 active
#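 Here the parasites carry a stable luciferase gene and grow inside erythrocytes in Albumax-based RPMI medium with compound for one erythrocytic cycle. Activity is scored as loss of luminescent signal.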
# Shiga toxin inh: blocks Shiga toxin action in Vero cells. inhibition, % at 38.7 µM. AID 2315. 9.2% of 290,000 active. Vero cells, Shiga toxin protein synthesis inhibition reporter; in the data active = inhibition mostly above about 28%, no sharp cut-off; inactive = mostly below about 43%
# Pf growth 96h: P. falciparum growth inhibition at 96 hours. P. falciparum luciferase reporter growth, 96 h. Potency, µM (top dose mostly 28.7 µM), most hits filed as inhibitors. 6.9% of 320,000 active
#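 Compounds incubated with erythrocytes infected by luciferase-expressing P. falciparum (2% hematocrit, 0.05% parasitemia final) for 96 hours, 37 C in 5% CO2. Growth inhibition scored as decreased luciferase luminescence.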
# A number is an active result; - = inactive; ? = inconclusive; . = no result given; [ ] = dose if it differs, or a comment. Most compounds without a hit are left out; they make up all but 21% or so of the library. Unless noted, calls follow the shape of the dose curve; as a rule, active = well fitted inhibition curve with a large enough effect; inconclusive = small, poorly fitted or top-dose-only effect, or another doubt; inactive = no such curve, though single readings can be large or run the other way.
SMILES,HCV inh,Cycloheximide cs,HCMV inh,Pf growth 48h,Shiga toxin inh,Pf growth 96h
COc1cc(OC)c(NC(=O)Cn2c(=O)c(C(F)(F)F)nc3ccccc32)cc1Cl,.,.,-,.,.,.
COC(=O)c1cc(C(=O)c2cc(F)ccc2O)cn2c(=O)c3c(C)c(C)sc3nc12,?,-,?,2.1µM,-,2.6µM
O=C(CCN1C(=O)/C(=C/c2ccccc2)SC1=S)Nc1cccnc1,-,-,-,-,-,-
COc1cc2oc(=O)cc(-c3ccc(-c4sccc4C=O)cc3)c2c(OC)c1OC,.,-,.,.,-,.
CC(C)c1cc(N2CCOCC2)n2ncc(-c3ccccc3)c2n1,?,-,?,-,-,-
CC#CC(=O)N1CCC(C(=O)Nc2ccc(Oc3ccccc3)nc2)CC1,-,34,-,-,87,?
O=C(c1cccc(S(=O)(=O)N2CCN(c3ccc(F)cc3)CC2)c1)N1CCCC(C(F)(F)F)C1 (stereo not given),?,.,-61,?,.,?
COC(=O)C1=C(C)NC(C)=C(C(=O)OCCSc2ccccc2)C1C (stereo not given),.,13,.,.,23,.
O=C1C=C(c2ccc(F)nc2)CCC1,-,.,-,.,.,.
COC(c1ccccc1)c1nnc(CCC(=O)N(C)C(C2CC2)C2CC2)o1 (stereo not given),-,50.2,?,-,83.8,-
CCOc1ccc(NC(=O)CSc2nnc(Cn3cnc([N+](=O)[O-])n3)n2C)cc1,-,-,-,-,-,-
CC(=O)N(/N=C1\Sc2ccccc2C1=O)c1ccc(C)cc1C,-,59.4,-85.6,-,121.2,-
CCOc1cc(-c2noc(CCC(=O)NCCc3ccccc3)n2)ccc1OC,-,-,-,-,-,2.6µM
Nc1c2c(nc3ccc(Br)cc13)N(c1ccccc1)CC2,7.08µM,-,-,.,-,?
CNC(=O)c1cc(C(=O)c2ccc(C(F)(F)F)cc2)c[nH]1,-,27,-,.,60,-
COC(=O)c1cc(NC(=O)CSC2=NCCS2)cc(C(=O)OC)c1,-,-,-,-,-,-
O=[N+]([O-])c1cc(-c2ccc(/C=N\n3cnnc3)o2)cc([N+](=O)[O-])c1,?,-,-,7.4µM,-,?
c1ccc2c(c1)nc1n2C2(N3CCOCC3)CCCC2C1N1CCOCC1 (stereo not given),-,10,-,-,-,-
COc1cccc(NC(C)C(=O)N2CC(C)OC(C)C2)c1 (stereo not given),-,-,-,-,-,?
COc1cc(-c2nc(C(=O)NCC3CCCO3)cc3c2[nH]c2ccccc23)cc(OC)c1OC (stereo not given),3.5µM,-,-,?,-,6.6µM
Brc1ccc(-c2nnc(-c3cccc(Br)c3)o2)cc1,-,-,-,?,-,?
CCOc1ccc(CCNS(=O)(=O)c2cc(Br)cc3c2N(C(C)=O)CC3)cc1OCC,.,.,-,.,.,.
C#CCOCCOCCOCCNc1nc(N2CCN(C(=O)Cn3cc(CCCN=C(N)N)nn3)CC2)nc(N2CCN(C(=O)[C@H](C)n3cc(CCCN=C(N)N)nn3)CC2)n1,-,-,-,?,-,?
CC1CCCCN1C(=O)COc1ccc(S(=O)(=O)N2CCCC2)cc1[N+](=O)[O-] (stereo not given),-,.,-,-,.,11.7µM
C/C(=N\NC(=O)c1ccc(Cl)cc1)c1ccccn1,3.2µM,40,-101,?,85,-
SMILES,HCV inh,Cycloheximide cs,HCMV inh,Pf growth 48h,Shiga toxin inh,Pf growth 96h
O=[N+]([O-])c1cc(-c2nnc(Nc3ccccc3)c3ccccc23)ccc1N1CCOCC1,13µM,-,-74,?,-,?
Cc1cccc(C2N3CC4(C(C)C)CN2CC(C(C)C)(C3)C4=O)c1 (stereo not given),.,.,-,.,.,.
O=C(c1ccc(CS(=O)(=O)c2ccc(Br)cc2)o1)N1CCN(c2ccc(F)cc2)CC1,?,-,-,?,-,?
Oc1[nH]c2ccccc2c1N=Nc1nc(Nc2ccccc2)nc(N2CCOCC2)n1,14µM,-,-103,6.6µM,-,?
CCOc1ccc(C(=O)Nc2cc3c(cc2N2CCCC2)n(CC)c(=O)n3CC)cc1OCC,?,-,-,?,-,11.7µM
Cc1ccc(NC(=O)c2cccc(N3C(=O)C4C5CCC(C5)C4C3=O)c2)c(C)c1 (stereo not given),-,-,-,10µM,-,-
O=C(Nc1ccc(NC(=O)C2CCCCC2)nc1)c1ccccn1,-,43.6,-,-,81.4,-
O=C(Cc1cccs1)Nc1ccccc1F,-,18.2,-,-[0.00184 µM],-,-
CCOc1ccc(NC(=O)Nc2cccc(C(=O)O)c2)cc1,-,-,-,-,-,-
CNc1cccc(-c2cccc(O)c2)n1,.,.,-,.,.,.
Cc1ccccc1C(=O)O/N=C1\CCS(=O)(=O)c2sccc21,-,39,-,-,83,-
